# Assay results from PubChem BioAssay AID1985 (Southern Research Specialized Biocontainment Screening …, 2009).
# In all, about 2,300 compounds went through this assay and about 1,000 (43%) were called active. How the calls were made is not given here. So high a share suggests a set chosen from earlier hits. This is one part of the list. Measured potencies and affinities stand elsewhere.
# Experiment: modified counter assay using GFP fluorescence, PhoP regulon inhibitor project, dose response (AID 1985)
# Conditions: S. Typhi, 4 h; series mostly up to 150 µM
row,SMILES,outcome
1,Nc1nc2ccccc2cc1-c1cccs1,inactive
2,Nc1ccc(N=Nc2ccccc2)c(N)n1,inactive
3,Nc1nn2cc(-c3ccccc3)nc2c2ccccc12,inactive
4,Cc1cc(-c2nc3ccccc3o2)c2ccccc2n1,inactive
5,Cc1ccc(C)c(Nc2cc(C)nc3ccccc23)c1,inactive
6,CCCN(C(=O)CSc1nc2ccccc2n1CC)C1CCS(=O)(=O)C1 (stereo unspecified),inactive
7,CCOc1ccc(-c2ccc(SCC(=O)N3CCOCC3)nn2)cc1,inactive
8,CCCCc1cc(=O)oc2cc(C)cc(OCC(=O)NCC3CCC(C(=O)O)CC3)c12 (stereo unspecified),inactive
9,Clc1ccc2c(c1)c1cc(Cl)ccc1n2CN1CCOCC1,inactive
10,CC(C)C(NC(=O)c1ccc(Cl)cc1)C(=O)NCC1CCCO1 (stereo unspecified),inactive
11,Cc1ccc(N(CC(=O)Nc2c(C)n(C)n(-c3ccccc3)c2=O)S(C)(=O)=O)cc1C,inactive
12,OCC[C@H]1C[C@H](O)[C@@H](O)[C@@]2(Cc3ccccc3CO2)O1,inactive
13,O=C(NC1(C(F)(F)F)C(=O)Nc2c1c(=O)[nH]c(=O)n2-c1ccccc1)c1ccncc1 (stereo unspecified),inactive
14,Cc1ccn2cc(-c3ccc4c(c3)NC(=O)CO4)nc2c1,inactive
15,Cc1csc2ncc(C(=O)Nc3ccon3)c(=O)n12,inactive
16,Cc1cc(C)c(S(=O)(=O)Nc2cccnc2)c(C)c1,inactive
17,Cc1ccc(NNS(=O)(=O)c2ccc(C)cc2)cc1,inactive
18,Cc1cccc(NC(=O)C2CCCN2S(=O)(=O)c2ccc3c(c2)n(C)c(=O)c(=O)n3C)c1 (stereo unspecified),inactive
19,CC(=O)Nc1ccc(S(=O)(=O)Nc2nc3ccccc3nc2Nc2cccc(S(N)(=O)=O)c2)cc1,inactive
20,CCOc1ccccc1NC(=O)NS(=O)(=O)c1ccc(C)cc1,inactive
21,Cc1cccc(NCN2C(=O)c3ccccc3C2=O)c1,inactive
22,CC(C)NC(=O)Nc1ccc(Br)cc1Cl,inactive
23,CC1CC(C)CN(C(=O)c2ccc(NC(=O)c3ccc(=O)[nH]c3)cc2)C1 (stereo unspecified),inactive
24,COCCNC(=O)CN(C(=O)CCC(=O)Nc1ccccn1)c1ccc(F)c(Cl)c1,inactive

row,SMILES,outcome
1,O=C(NCCOc1ccccc1)c1ncn[nH]1,inactive
2,O=C(OCCCN1C(=O)c2ccccc2C1=O)c1ccco1,inactive
3,CC(C)CCNC(=O)c1cc2c(s1)-c1ccccc1S(=O)(=O)C2,inactive
4,CN1CCc2c(sc3c2C(=O)NC(c2ccc4c(c2)OCO4)N3)C1 (stereo unspecified),inactive
5,NS(=O)(=O)c1ccc(CNc2ccc3ccccc3n2)cc1,inactive
6,CCOC(=O)C1CCN(C(=O)CCc2nc3ccccc3[nH]2)CC1,inactive
7,O=C(CSc1ccccc1)N1CCC(N2CCC(C(=O)N3CCCC3)CC2)CC1,inactive
8,Cc1c(CC(=O)N2CCC(C(N)=O)CC2)c(=O)oc2cc3c(cc12)CCC1(CCCCC1)O3,inactive
9,C#CCOCCOCCOCCNc1nc(N2CCN(C(=O)CCCCCCCCCCNC(=O)Cn3cc(CCCCCN)nn3)CC2)nc(N2CCN(C(=O)CCCCCCCCCCNC(=O)[C@@H]([C@H](C)O)n3cc(C)nn3)CC2)n1,inactive
10,Cc1nc2ccccn2c1/C(O)=C1\C(=O)C(=O)N(CCN2CCOCC2)C1c1cccnc1 (stereo unspecified),inactive
11,COc1cccc(/C=C/C(=O)c2cccc([N+](=O)[O-])c2)c1OC,inactive
12,CCOC(=O)c1ccc(N2Cc3ccccc3C2=NC(=O)c2cccc([N+](=O)[O-])c2)cc1,inactive
13,CC(C(=O)c1ccc2ccccc2c1)N1CCCCC1 (stereo unspecified),inactive
14,O=C(Nc1nnc(-c2cccs2)o1)c1cccc(F)c1,inactive
15,O=C(Nc1nnc(-c2cccs2)o1)c1cccc(C(F)(F)F)c1,inactive
16,COc1ccccc1C(=O)Nc1nnc(-c2ccc(Cl)cc2)o1,inactive
17,CCC(=O)Nc1nnc(-c2ccco2)o1,inactive
18,C=CCn1c(O)c(N=NC(=O)c2cccnc2)c2cc(Br)ccc21,inactive
19,O=C(N/N=C/c1cccc(OCc2ccccc2)c1)c1cccs1,inactive
20,CCOC(=O)c1ccccc1-n1c(C)cc(C2N=C(N)Nc3nc4ccccc4n32)c1C (stereo unspecified),inactive
21,NC1=NC(c2cccc(O)c2)n2c(nc3ccccc32)N1 (stereo unspecified),inactive
22,Cc1cc(C)c(S(=O)(=O)Nc2ccccc2C(=O)OCC(=O)NCc2ccccc2)c(C)c1,inactive
23,NC(=O)c1ccsc1NC(=O)c1ccc2c(c1)CCCC2,inactive
24,COc1ccc(N2CCN(c3cc(C)c4ccc(O)cc4n3)CC2)cc1,inactive

row,SMILES,outcome
1,CCOC(=O)C(CC)Sc1ccc2nnc(-c3cccnc3)n2n1 (stereo unspecified),inactive
2,COc1ccc(OC)c(C2=NO[C@@H]3C(=O)N(c4cc(Cl)ccc4OC)C(=O)[C@H]23)c1,inactive
3,Fc1cccc(NC(=S)NCc2ccc(Cl)cc2)c1,inactive
4,O=[N+]([O-])c1cccnc1S(=O)(=O)c1ccccc1,inactive
5,CCCCCNc1nc(N2CCCC2)c2c(c1C#N)CCN(C)C2,inactive
6,O=C(NCCO)C(=O)c1c(-c2ccc(Cl)cc2)cc2ccccn12,inactive
7,COCCn1c(SCC(=O)Nc2nnc(C)s2)nnc1-c1c[nH]c2ccccc12,inactive
8,CCCCNC(=O)NS(=O)(=O)c1ccc(C(=O)OC)o1,inactive
9,CCCCC(=O)Nc1ccc(F)c(Cl)c1,inactive
10,Cc1cnc(C(=O)OCC(=O)Nc2cccc(Cl)c2)cn1,inactive
11,O=C(Cc1ccccc1)NCC(=O)Nc1cccc(Cl)c1,inactive
12,CCC(Sc1nc2ccncc2[nH]1)C(=O)Nc1ccc(C)c(Cl)c1 (stereo unspecified),inactive
13,Cc1cccc(NC(=O)CSc2nc3c([nH]c4ccccc43)c(=O)n2C)c1,inactive
14,Nn1cnnc1SCC(=O)Nc1ccc(C2CCCCC2)cc1,inactive
15,O=C(COc1ccc(Cl)cc1)Nc1cccc(-c2ccc3nncn3n2)c1,inactive
16,Cc1ccc(NC(=O)c2cc(NC(=O)CCCC(=O)O)ccc2Cl)cc1Cl,inactive
17,CCS(=O)(=O)N1CCN(C2CCC(c3ccccc3)CC2)CC1 (stereo unspecified),inactive
18,C[N+]12CN3CN(CN(C3)C1)C2,inactive
19,CC1CCN(CCC(=O)Nc2ccc(Cl)cc2)CC1,inactive
20,CCOC(=O)c1ccc(NC(=O)CSC(=S)N2CCOCC2)cc1,inactive
21,COCc1[nH]nc2c1C(c1c(F)cccc1Cl)C(C#N)=C(N)O2 (stereo unspecified),inactive
22,CCOC(=O)c1cnn2c1[nH]c(=O)c1ccccc12,inactive
23,O=C(CCC(=O)Nc1nnc(C2CCCCC2)s1)NCC1CCCO1 (stereo unspecified),inactive
